Measured values: PubChem BioAssay (EPA / NIEHS)
Inconclusive results are not listed. Calls of active or inactive are those of the source. How the source made its calls: active means hit-call score of the fitted dose curve at least 0.9, where 1 is the maximum; inconclusive means response in the unintended direction; inactive means score below 0.9.

What follows are compounds tested against human Adenosine Transporter (Adot), SLC29A1 (gene 2030) (UniProt Q99808) (assay: NVS_TR_hAdoT: NovaScreen (NVS) Transporter Assay for human Adenosine Transporter (Adot) (AID 2283368)).
Sequence of human Adenosine Transporter (Adot), SLC29A1 (gene 2030) (Q99808 whole entry, looked up): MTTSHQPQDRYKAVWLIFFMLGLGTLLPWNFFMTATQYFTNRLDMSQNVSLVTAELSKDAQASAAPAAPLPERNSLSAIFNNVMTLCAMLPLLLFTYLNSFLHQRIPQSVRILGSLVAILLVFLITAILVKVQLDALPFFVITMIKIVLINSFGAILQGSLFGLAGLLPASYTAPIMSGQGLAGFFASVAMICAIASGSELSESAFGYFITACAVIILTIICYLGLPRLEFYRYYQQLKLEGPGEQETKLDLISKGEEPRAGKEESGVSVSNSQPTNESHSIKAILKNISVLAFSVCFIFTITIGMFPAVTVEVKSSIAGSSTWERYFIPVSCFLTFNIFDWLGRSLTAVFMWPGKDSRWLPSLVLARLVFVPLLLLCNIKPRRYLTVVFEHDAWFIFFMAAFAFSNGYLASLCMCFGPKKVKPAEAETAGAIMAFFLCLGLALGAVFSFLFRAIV
Description: NVS_TR_hAdoT is a biochemical, single-readout assay that uses extracted gene-proteins from U937 in a cell-free assay. Measurements were taken 1 hour after chemical dosing in a 96-well plate.NVS_TR_hAdoT is one of one assay component(s) measured or calculated from the NVS_TR_hAdoT assay. It is designed to make measurements of radioligand binding, a form of binding reporter, as detected with scintillation counting signals by Filter-based radiodetection technology.Data from the assay component NVS_TR_hAdoT was analyzed into 1 assay endpoint. This assay endpoint, NVS_TR_hAdoT, was analyzed in the positive analysis fitting direction relative to DMSO as the negative control and baseline of activity. Using a type of binding reporter, loss-of-signal activity can be used to understand changes in the binding as they relate to the gene SLC29A1. Furthermore, this assay endpoint can be referred to as a primary readout, because the performed assay has only produced 1 assay endpoint. To generalize the intended target to other relatable targets, this assay endpoint is annotated to the transporter intended target family, where the subfamily is nucleoside transporter.
Binding assays used specific radioligands (tritiated, iodinated) with non-radioactive competitive displacement ligands in agonist or antagonist protocols (as indicated) and various reference compounds and inhibitors to titrate specific binding to receptors and transporters. Most enzyme assays (CYPs, kinases, phosphatases, proteases, HDACs) used recombinant protein and specific substrates (fluorescence mostly, some colorimetric and radioactive) and inhibitors, followed by a biochemical separation of substrate and product. All assays for the biochemical HTS were initially run in duplicate at a single concentration (10 uM for CYP450 assays and 25 uM for all others). Assay-chemical combinations meeting a pre-defined threshold (e.g., 30% inhibition and other criteria defined below) were then run in singleton concentration-response format with maximum concentration of 20 uM for CYPs and 50 uM for all others. Each assay was run with positive and negative controls, and concurrent controls on every plate. The follow-up (secondary) screen tested active chemical-pairs in concentration series, as well as a few additional assays not tested in the primary screen, some selected negative inactives, and several cases re-run in the concentration series for confirmatory purposes.
With `Cn1c(=O)cc(Oc2ccc(F)cc2F)c2cnc(NCC(C)(C)O)nc21` the AC50 was 25 µM (active). For `Cc1ccc(N)cc1O`, the outcome was “inactive”. In the case of `CCC(C)(C)C(=O)O[C@H]1C[C@@H](C)C=C2C=C[C@H](C)[C@H](CC[C@@H]3C[C@@H](O)CC(=O)O3)[C@H]21`, the AC50 is reported as 25 µM (active). With `CCCCC(CC)COC(=O)CCCCCCCCC(=O)OCC(CC)CCCC` (stereo unspecified) the AC50 was 39.9 µM (active). `O=C(OC[C@H]1O[C@@H](OC(=O)c2cc(O)c(O)c(OC(=O)c3cc(O)c(O)c(O)c3)c2)[C@H](OC(=O)c2cc(O)c(O)c(OC(=O)c3cc(O)c(O)c(O)c3)c2)[C@@H](OC(=O)c2cc(O)c(O)c(OC(=O)c3cc(O)c(O)c(O)c3)c2)[C@@H]1OC(=O)c1cc(O)c(O)c(OC(=O)c2cc(O)c(O)c(O)c2)c1)c1cc(O)c(O)c(OC(=O)c2cc(O)c(O)c(O)c2)c1` was tested, and the AC50 was 3.15 µM (active). With `Fc1ccccc1[C@@H](F)COC1CCC(Nc2ncnc3[nH]ncc23)CC1` (stereo partly specified) the AC50 was 5.08 µM (active). In the case of `CCOc1cccc(-n2cc(C(=O)N3CCN(c4cc(C(=O)O)c5ccccc5c4)CC3)nc2-c2ccc(C)cc2)c1`, the AC50 is reported as 14.8 µM (active). For `COc1ccc(-n2nc(C(F)F)cc2-c2ccc(S(C)=O)cc2)cc1` (stereo unspecified), the AC50 was 33.2 µM (active). In the case of `CCc1cc(SCc2sc(-c3ccc(C(F)(F)F)cc3)nc2CN2CCN(c3ccc(OC)cc3)CC2)ccc1OCC(=O)O`, the AC50 is reported as 10.8 µM (active). For `CCCCCCc1ccc(O)cc1O`, the outcome was “inactive”. With `O=C(O)c1cccc(Oc2ccccc2)c1` the outcome was “inactive”.
